# Assay results from PubChem BioAssay AID1527 (The Scripps Research Institute Molecular Screening Center, 2009).
# Hit rate of the full screen: of about 290,000 compounds, about 2,600 (0.9%) were called active. The sample as a whole holds a higher share of actives than the screen did. Values without a mark were called inactive.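 How the source made its calls: active means inhibition above the mean of all tested compounds plus 3 SD, cutoff set per screening run (cut at about 7.5% in these data); inactive means the rest.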
# Test system: VIM-2 metallo-beta-lactamase (Pseudomonas aeruginosa)
# Test: VIM-2 metallo-beta-lactamase inhibitors, primary screen, biochemical, epi-absorbance readout, Pseudomonas aeruginosa enzyme (AID 1527);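 further: red hydrolysis product quenches plate fluorescence so inhibitors raise well fluorescence; 0% = enzyme with DMSO and 100% = DMSO without enzyme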
# Details: purified VIM-2, nitrocefin hydrolysis, epi-absorbance fluorescence; at 5.6 µM; active compounds read high
row,Compound,inhibition
1,CCCc1ccc(OCC(=O)NNC(=S)NC(=O)c2ccco2)cc1,-2.04%
2,CC(C)[C@H](NC(=O)N1CC(=O)Nc2ccccc21)C(=O)N[C@@H](Cc1c[nH]c2ccccc12)C(=O)O,-2.42%
3,CCCCNC(=O)c1ccccc1NC(=O)C1=C(C)OCCS1,-1.59%
4,O=c1c2ccccc2oc2nc(C3CCCCC3)n(Cc3ccco3)c(=O)c12,-2.32%
5,O=Cc1c(Nc2ccccc2Cl)nc2ccccn2c1=O,0.26%
6,OC(CN1C2=NCCCN2c2ccccc21)c1ccc(Br)cc1 (centres undefined),-1.66%
7,Cc1ccc(SCC(=O)c2cc(C)c(OC(=S)N(C)C)c(C)c2)cc1,-4.92%
8,Oc1ccc2ccc3cccc[n+]3c2c1,34.2% (active)
9,CCCCn1c(N)c(N(CC)C(=O)c2ccccc2C(F)(F)F)c(=O)[nH]c1=O,-0.36%
10,CN(C)CCNc1ccc(-c2n[nH]c(=O)c3ccccc23)cc1[N+](=O)[O-],78.8% (active)
11,Cc1ccccc1NC(=O)C1CCCN(C(=O)NCc2ccccc2)C1 (centres undefined),-2.35%
12,CCOC(=O)CSc1nc2ccc(C)cc2n2cnnc12,9.79% (active)
13,Cc1cccn2c(=O)c(C=O)c(Nc3ccc(S(N)(=O)=O)cc3)nc12,19.5% (active)
14,COc1ccc(COC(=O)c2ccc(Cl)c(S(=O)(=O)N3CCOCC3)c2)cc1F,-3.64%
15,CCN(CC)c1ccc2cc(C(N)=O)/c(=N\NC(=O)c3ccncc3)oc2c1,17.2% (active)
16,COc1ccc(Br)cc1CN1CCN(C(=O)c2cccc(OC)c2OC)CC1,-0.04%
17,Cc1cc(Cl)ccc1OCCCC(=O)NCc1ccncc1,-1.05%
18,O=C(Nc1ccc(S(=O)(=O)N2CCCCCC2)cc1)c1c(F)cccc1F,-0.68%
19,CCC1CCCCN1CCCNC(=O)C1CCC(Cn2c(=O)[nH]c3ccccc3c2=O)CC1 (centres undefined),-4.77%
20,CCC(C)c1ccc(NC(=S)N2CCCC2)cc1 (centres undefined),-4.58%

row,Compound,inhibition
1,CC1CCN(C2=NC(=O)/C(=C/c3ccc(O)cc3)S2)CC1,1.8%
2,CCN(CC)CCCNC(=O)c1cc(-c2cccc(Cl)c2)on1,-2.99%
3,Cc1ccn2c(c1)nc(=O)c1cc(S(=O)(=O)N3CCC(C)CC3)ccc12,3.01%
4,Cc1cc(C)c2nc3nc(C)cc(C)c3c(N)c2c1,23.4% (active)
5,COc1ccc(C2=NS(=O)(=O)N(C)C(C(=O)N(C)Cc3ccccc3)=C2)cc1,-0.5%
6,CC(C)c1ccc(OCC(O)CN2CCN(c3ccccn3)CC2)cc1 (centres undefined),-3.55%
7,Cc1ccc(Oc2ccc3c(c2)C(=O)N(c2cccc4cccnc24)C3=O)cc1,30.9% (active)
8,CC(CCc1ccccc1)NC(=O)c1cnc(Cl)c(Cl)c1 (centres undefined),-3.59%
9,O=C(N/C(=C\c1ccc([N+](=O)[O-])cc1)C(=O)N1CCCCC1)c1ccco1,-3.79%
10,CCOc1ccc(NC(=O)CN2CCN(CC(=O)Nc3ccc(OC)cc3)CC2)cc1,0.38%
11,C/C(=N\NC(=O)C1(C)CC1(Br)Br)c1ccc(C)cc1C (centres undefined),-0.97%
12,C=CCOc1cccc(C2NC(=O)c3ccccc3O2)c1 (centres undefined),-2.16%
13,Cc1cc(=O)oc2c3c(cc(OCC(=O)N[C@H](C(=O)O)c4ccccc4)c12)OC(C)(C)CC3,1.96%
14,CCCc1[nH]nc2c1C(c1c(C)nn(-c3ccccc3)c1Cl)C(C#N)=C(N)O2 (centres undefined),-2.17%
15,CCCc1cc(=O)oc2c(C)c(OCC(=O)N3CCC(C(=O)O)CC3)ccc12,-1.65%
16,O=c1oc2ccccc2c(NC2CCCCC2)c1NS(=O)(=O)c1ccc(Cl)cc1,-2.68%
17,Cc1cccn2c(=O)c3cc(C(=O)NC4CCCCC4)sc3nc12,8.99% (active)
18,CCc1nc(Nc2ccc(NC(C)=O)cc2)c2oc3ccccc3c2n1,9.84% (active)
19,Cc1c(C=O)c2ccccc2n1CCOc1ccccc1,-0.2%
20,CC(=O)c1cccc(NC(=O)COc2ccc(S(=O)(=O)N3CCOCC3)cc2)c1,-2.94%

row,Compound,inhibition
1,O=C(NC1CC1)c1ccc2c(c1)NC(=O)c1ccccc1S2,1.27%
2,CCOC(=O)[C@@H]1[C@H]2COc3cc(OC)ccc3[C@H]2N2C(=O)N(c3ccc(F)cc3)C(=O)[C@]12C,-2.77%
3,Cc1c2cnn(CC(=O)NCc3ccccn3)c(=O)c2c(C)n1Cc1ccc(Cl)cc1,-1.23%
4,COC(=O)N/N=C/c1ccc(-c2ccc(Cl)c(Cl)c2)o1,-1.8%
5,CN1CCN(c2ccc(NC(=O)c3ccccc3)cc2)CC1,5.59%
6,CNC[C@H](CC1CCCCC1)NC[C@H](NCCC1CCCC1)[C@H](C)O,2.09%
7,O=C(NCCCc1ccccc1)C1CCC(=O)N(CCc2ccc(Cl)cc2)C1 (centres undefined),-1.97%
8,CCOC(=O)c1sc(NC(=S)n2cc(C)cn2)c(C(=O)OCC)c1C,-2.26%
9,COc1cc(/C=C2\SC(=O)NC2=O)ccc1OCc1ccc(Cl)nc1,-1.77%
10,COc1cc(C)cc(CN2CCC(Cc3ccccc3)CC2)c1O,-1.32%
11,COc1ccc(/C=C2\CCCC3C2=NN(C(=O)c2scnc2C)C3c2ccc(OC)cc2)cc1 (centres undefined),-4.89%
12,NC(=O)c1cc2ccccc2o/c1=N/NC(=O)c1cccc(F)c1,-3.88%
13,COc1cc(NC(=O)C2=C(C)OCCS2)c(Cl)cc1C(=O)NCCN1CCN(C)CC1,25.9% (active)
14,CN(C)CCCn1c(=O)n(Cc2ccccc2)c(=O)c2c3c(sc21)CCCCC3,-0.19%
15,Cc1cc(=O)oc2c1ccc1ccccc12,10.6% (active)
16,Cc1ccc2c(=O)cc(C(=O)NCCc3ccc(S(N)(=O)=O)cc3)oc2c1C,5.69%
17,Cc1cc(C)c2nc(SCCC#N)nc(C)c2c1,0.46%
18,NC(=O)c1ccc(NC(=O)COC(=O)c2c3c(nc4ccccc24)/C(=C\c2ccc4c(c2)OCO4)CCC3)cc1,20.7% (active)
19,CCC(c1nnnn1C(C)(C)C)N(Cc1cc2cccc(C)c2n2nnnc12)C1CCCC1 (centres undefined),-3.3%
